Inconclusive results are not listed. Activity calls are given as the source filed them. Calls come from the whole dose curve; as a rule, active = well fitted curve in the direction sought with a large enough effect; inconclusive = small, poorly fitted or top-dose-only effect, or another doubt; inactive = no such curve, though single readings can be large; an effect the other way counts as inactive or inconclusive. Numbered stars: 1 amine (or outer) side, 2 acyl side, 3 side chain; on linkers, the order of the positions; unused ones are H or OH. Bridge positions count the residues as written; N and C are the ends. Square brackets hold non-standard residues; d marks the D form. Peptide text beside a SMILES is read from it. ξ: configuration not given here. Phe(3R-OH) = O=C([C@@H](N[*:1])[C@H](O[*:3])c1ccccc1)[*:2]; NMeTrp(4-OMe) = CN[C@@H](Cc1c[nH]c2cccc(OC)c12)C(=O)O; ξThr(3R)(O-yl) = C[C@@H](O[*:3])C(N[*:1])C(=O)[*:2]; NMeThr(3ξ) = CN[C@H](C(=O)O)C(C)O; NMeL = CN[C@@H](CC(C)C)C(=O)O; NMeV = CN[C@H](C(=O)O)C(C)C; ξIle = CC[C@H](C)C(N)C(=O)O; ξV = CC(C)C(N)C(=O)O
Key:
[1] = SW1088 Cancer Cell Toxicity qHTS against the NCATS CANVASS Library (AID 1347350); note: nearly all actives have a fitted effect of over 75% in size
Method in brief: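 Toxicity is measured over 72 h of compound exposure at 37 degrees C under 5% CO2. Each well holds 1000 cells, pre-incubated for 4 hours before dosing across an 11-point range. CellTiter-Glo luminescence gives viability.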

[2] = HEK-293 Cancer Cell Toxicity qHTS against the NCATS CANVASS Library (AID 1347355); note: series mostly up to about 46 µM; nearly all actives have a fitted effect of over 65% in size
Method in brief: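 Toxicity was measured as CellTiter-Glo luminescence after 72 h exposure to an 11-point compound series. Compound was added to 1000 cells/well 4 h after seeding.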

[3] = HPAF-II 12hr Apoptosis Induction qHTS against the NCATS CANVASS Library (AID 1347358)
Method in brief: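 Caspase-3/7 activation by DEVD-substrate luminescence (Caspase-Glo 3/7, 15 min, room temperature) after a 12-hour compound exposure in 11 concentrations, of HPAF-II pancreatic cells seeded at 500/well in DMEM with 10% FBS.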

[4] = SDT Cancer Cell Toxicity qHTS against the NCATS CANVASS Library (AID 1347365); note: nearly all actives have a fitted effect of over 60% in size
Method in brief: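 Cytotoxicity taken from CellTiterGlo ATP luminescence after 72 hr at 37C, 5% CO2. Canine glioma line SDT, 500 cells/well, treated at 11 concentrations; bortezomib dose series as control.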

[5] = KB-3-1 Cancer Cell Toxicity qHTS against the NCATS CANVASS Library (AID 1347366); note: nearly all actives have a fitted effect of over 75% in size
Method in brief: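 Luminescence from CellTiter-Glo (10 min, room temperature) measured KB-3-1 viability after 72 hr compound exposure at 37C. Cells were seeded at 500/well and tested in an 11-point series.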

[6] = G06 Cancer Cell Toxicity qHTS against the NCATS CANVASS Library (AID 1347368); note: nearly all actives have a fitted effect of over 60% in size
Method in brief: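 Viability measured by CellTiterGlo ATP luminescence after 72 hr at 37C, 5% CO2. Canine G06 glioma cells plated at 500/well. Compounds tested as 11-point qHTS titrations.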

[7] = qHTS for ATAD5 Antagonist screened against the NCATS CANVASS Library (AID 1347370);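 note: HEK293T cells carrying an ATAD5 luciferase reporter co-treated with 10 µM 5-fluorouridine; series mostly up to about 46 µM; nearly all actives have a fitted effect of over 65% in size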
Method in brief: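 Compounds (11-point) co-dosed with 10 µM 5-FUrd for 16 h at 37 °C onto HEK293T-ATAD5 luciferase reporter cells. Viability measured by CellTiter-Fluor fluorescence, then ATAD5 reporter signal by luminescence.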

[8] = molecular target: Nuclear receptor subfamily 1 group I member 3 (Homo sapiens) (UniProt Q14994); assay: qHTS for Constitutive Androstane Receptor (CAR) Antagonist screened against the NCATS CANVASS Library (AID 1347372);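 note: cells stimulated with 50 nM CITCO agonist so inhibition reflects antagonism; series mostly up to about 46 µM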
Sequence of Nuclear receptor subfamily 1 group I member 3 (Homo sapiens) (Q14994 whole entry, looked up): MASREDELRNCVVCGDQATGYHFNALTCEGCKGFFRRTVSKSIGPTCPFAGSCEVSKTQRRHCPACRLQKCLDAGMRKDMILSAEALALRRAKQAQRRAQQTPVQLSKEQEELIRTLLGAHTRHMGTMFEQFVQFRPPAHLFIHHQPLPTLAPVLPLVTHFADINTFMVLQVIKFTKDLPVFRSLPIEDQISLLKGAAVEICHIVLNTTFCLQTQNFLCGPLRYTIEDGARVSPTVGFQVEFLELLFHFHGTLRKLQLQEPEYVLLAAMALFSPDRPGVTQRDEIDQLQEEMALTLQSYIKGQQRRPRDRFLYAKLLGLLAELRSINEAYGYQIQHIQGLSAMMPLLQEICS
Method in brief: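 Antagonist mode: compound added alongside 50 nM CITCO to HepG2-hCAR-CYP2B6 reporter cells, 24hr at 37C. Viability by CellTiter-Fluor fluorescence, then CAR-driven luciferase by ONE-Glo luminescence.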

[9] = molecular target: Nuclear receptor subfamily 1 group I member 3 (Homo sapiens) (UniProt Q14994); assay: qHTS for Constitutive Androstane Receptor (CAR) Agonist screened against the NCATS CANVASS Library (AID 1347373);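 note: every well also contained 1.5 µM PK11195 alongside the test compound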
Method in brief: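 Agonist mode with 1.5uM PK11195 present: compounds for 24hr on HepG2-hCAR-CYP2B6 cells. CellTiter-Fluor fluorescence (ex 405, em 540 nm) gives viability; ONE-Glo luminescence reports CAR activation.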

[10] = qHTS for Hypoxia signaling pathway (HIF-1) antagonists against the NCATS CANVASS Library (AID 1347374); note: nearly all actives have a fitted effect of over 60% in size; note: potency is the fitted concentration of half-maximal effect
Method in brief: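 Antagonism scored as loss of CoCl2-driven (60 uM stock added) HRE beta-lactamase signal, read by CCF4 FRET at 460/530 nm. Compounds were tested in an 11-point series on ME-180 reporter cells for 17 hrs at 37C, with parallel CellTiter-Glo cytotoxicity.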

[11] = 10-beta competent E. coli microbial cell viability qHTS against the NCATS CANVASS Library (AID 1347376); note: series mostly up to about 46 µM
Method in brief: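 Read-out: BacTiter-Glo ATP luminescence, taken 20 min after reagent addition. Beforehand, 10-beta competent E. coli at 0.2 OD had been incubated overnight at 37C with compounds at 11 concentrations.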

[12] = qHTS for H2AX Agonists against the NCATS CANVASS Library (AID 1347378);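 note: phospho-H2AX S139 level in CHO-K1 lysates by TR-FRET emission ratio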
Method in brief: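 CHO-K1, 1000 cells/well, o/n 37C; cpd several conc, 3 hr 37C, 0.76% DMSO; lyse 30 min RT; cryptate anti-pH2AX(S139) + d2 anti-H2AX, 24 hr RT; HTRF 665/620.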

[13] = Cytotoxicity qHTS for assessment of Hepg2 cells membrane integrity screened against the NCATS CANVASS Library (AID 1347387)
Method in brief: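 Membrane damage quantified as fluorescent LDH-release signal (ex 560, em 590 nm) in HepG2 cells treated 5 hr at 37C. qHTS format, 11 concentrations spanning 0.59 nM - 46 uM final, cells plated at 2000 per well the night before.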

[14] = qHTS for Activators of p53 Stress Response Pathway screened against the NCATS CANVASS Library (AID 1347388)
Method in brief: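 Beta-lactamase reporter driven by p53 response elements in HCT-116 cells, read as the 460 nm/530 nm emission ratio after CCF4 loading, following 16 h of exposure to an 11-point series. Cell viability was measured in the same wells by CellTiter-Glo luminescence.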

[15] = qHTS assay for small molecule disruptors of mitochondrial membrane potential screened against the NCATS CANVASS Library (AID 1347389); note: series mostly up to about 46 µM; nearly all actives have a fitted effect of over 60% in size
Method in brief: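 Mitochondrial membrane potential in HepG2: 1 h compound treatment (11-point concentration series), 30 min m-MPI dye at 37C, then dual fluorescence of J-aggregates (ex 540/em 590) and monomers (ex 490/em 535); lower red/green ratio indicates depolarization.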

[16] = Secretion counterscreen for inhibitors of the SERCaMP assay screened against the NCATS CANVASS Library (AID 1347390);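 note: light from luciferase secreted into medium read as a measure of general secretion; series mostly up to about 77 µM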
Method in brief: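 SH-SY5Y-GLuc STOP cells; 4 h attach; cpds 0.001 - 77 uM (qHTS, 11 pts), 20 h 37C/5% CO2; coelenterazine in glow buffer; luminescence, 5 s exposure.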

[17] = qHTS for activators of dead-cell proteases activity screened against the NCATS CANVASS Library (AID 1347392);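 note: luminescence from protease leaking out of membrane-damaged cells cleaving impermeant substrate; rising signal means more cytotoxicity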
Method in brief: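 Luminescent dead-cell protease readout (AAF-aminoluciferin, 15 min, room temperature) after 5 h compound treatment of HepG2 cells (2000/well, pre-attached 18 h). Eleven concentrations.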

[18] = qHTS for inhibitors of ER calcium dysfunction: SERCaMP assay screened against the NCATS CANVASS Library (AID 1347393); note: nearly all actives have a fitted effect of over 40% in size; note: potency is the fitted concentration of half-maximal effect
Method in brief: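 Thapsigargin-induced ER calcium depletion drives GLuc-SERCaMP secretion from SH-SY5Y cells; compounds given 16 h beforehand were scored by lowered coelenterazine luminescence after 4 h challenge.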

[19] = Viability qHTS for inhibitors of the SERCaMP assay screened against the NCATS CANVASS Library (AID 1347400); note: series mostly up to about 92 µM; nearly all actives have a fitted effect of over 70% in size
Method in brief: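 CellTiter-Glo luminescence measured cytotoxicity after 48 h at 37C of compound treatment (11-point series). Cells were SH-SY5Y-GLuc SERCaMP MJH297 derivatives, seeded at 1000 per well 4 h beforehand.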

[20] = Redox Reaction Profiling qHTS: Assay Interference Panel against the NCATS CANVASS Library (AID 1347401)
Method in brief: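 Redox-cycling liability assessed as DTT-driven conversion of resazurin (5 uM, with 200 uM DTT, HEPES pH 7.3) to fluorescent resorufin. Fluorescence at 525/598 nm measured initially and after 15 min dark incubation.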

Measured: Potency

CC(O)/C=C/C1(O)C(C)(C)CC(O)CC1(C)O (stereo not drawn)
inactive: all assays above

O=C(O)CC1OCc2c(O)cccc21 (stereo not drawn)
not listed: [16]
inactive: all other assays above

CC1C(=O)C23CCC1C[C@]21O[C@@H]2C(C)(C)C=CC(=O)[C@@]23COC1=O (stereo partly drawn)
not listed: [18]
inactive: all other assays above

O=Cc1ccc2n1C[C@@]1(OC2)O[C@H](CO)[C@@H](O)[C@@H]1O
inactive: all assays above

C[C@@H]1C(=O)[C@]23CC[C@H]1C[C@]21O[C@H]2C(C)(C)C=CC(=O)[C@@]23COC1=O
active: [10] 23.6 µM
not listed: [9] | [18]
inactive: all other assays above

C=C1C[C@@]23C=CC(=O)[C@@](C)(CCC(=O)Nc4c(OC5O[C@H](CO)[C@@H](O)[C@H](O)[C@H]5O)ccc(C(=O)O)c4O)C2C[C@@H]1CC3 (stereo partly drawn)
not listed: [19] | [20]
inactive: all other assays above

C=C1[C@H]2CC[C@@]3(C=CC(=O)[C@@](C)(CCC(=O)Nc4c(O)ccc(C(=O)O)c4O)C3C2)[C@H]1O (stereo partly drawn)
not listed: [4]
inactive: all other assays above

O=C1c2c(O)cc(O)cc2O[C@@H](c2ccc(O)cc2)[C@@H]1c1c(O)cc(O)c2c(=O)cc(-c3ccc(O)c(O)c3)oc12
not listed: [6] | [11] | [14] | [15]
inactive: all other assays above

CC[C@H](C)C(NC(=O)[C@@H](NC)C(C)C)C(=O)NC1C(=O)N(C)[C@@H](C(C)O)C(=O)N[C@@H](C(C)C)C(=O)N(C)[C@@H](CC(C)C)C(=O)NC(C(C)C)C(=O)N(C)[C@@H](C(C)C)C(=O)N(C)[C@@H](Cc2c[nH]c3cccc(OC)c23)C(=O)N[C@@H](C(C)C)C(=O)N[C@@H]([C@H](O)c2ccccc2)C(=O)N[C@@H](C(C)C)C(=O)O[C@@H]1C (stereo partly drawn) (H-[NMeV][ξIle][ξThr(3R)(O-yl)][NMeThr(3ξ)]V[NMeL][ξV][NMeV][NMeTrp(4-OMe)]V[Phe(3R-OH)]V; ester 3-C)
active: [18] 27.2 µM
not listed: [4] | [6] | [8] | [11]
inactive: all other assays above

C/C=C/c1cc(OC)c2c(c1)[C@@H](C)[C@H](c1ccc(O)c(OC)c1)O2
active: [18] 24.3 µM
not listed: [6]
inactive: all other assays above

COc1cc(/C=C/C(=O)O)ccc1O
not listed: [16]
inactive: all other assays above

From PubChem BioAssay (NCATS)
